About 30 (0.05%) of roughly 63,000 compounds were called active. How the calls were made is not given here. The list is a sample of the results.
Biological target: G protein-activated inward rectifier potassium channel 2 (Homo sapiens) (UniProt P48051)
Assay: opens human GIRK2 potassium channels (AID 1259325)
Conditions: HEK293-GIRK2 thallium flux, Thallos fluorescence, MPD

G protein-activated inward rectifier potassium channel 2 (Homo sapiens), sequence (P48051 whole entry, looked up): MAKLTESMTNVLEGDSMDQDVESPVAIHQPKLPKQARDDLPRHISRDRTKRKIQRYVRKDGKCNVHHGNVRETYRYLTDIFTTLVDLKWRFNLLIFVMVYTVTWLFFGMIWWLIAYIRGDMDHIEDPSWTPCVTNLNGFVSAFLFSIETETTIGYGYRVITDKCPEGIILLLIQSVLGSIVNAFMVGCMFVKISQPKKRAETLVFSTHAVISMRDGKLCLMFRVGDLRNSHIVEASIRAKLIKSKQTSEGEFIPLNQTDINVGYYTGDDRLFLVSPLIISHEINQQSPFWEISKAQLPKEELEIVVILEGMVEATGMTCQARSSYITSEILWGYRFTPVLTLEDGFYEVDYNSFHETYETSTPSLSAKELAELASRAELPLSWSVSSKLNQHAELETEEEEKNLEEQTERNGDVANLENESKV

Structure (SMILES)	outcome
Cc1nc(-c2ccc(N3CCN(C(=O)NCc4ccc(F)cc4)CC3)nc2)no1	inactive
O=C(Cc1ccc(F)cc1)N1CC(c2nc(-c3cccnc3)no2)C1	inactive
CCc1cc(=O)n(CCNC(=O)COc2ccc(F)cc2F)cn1	inactive
COc1ccc(S(=O)(=O)Nc2ccc3c(c2)N(C(=O)c2ccccc2)CCC3)cc1F	inactive
NC(=O)c1ccccc1OCC#CCNC(=O)c1ccc(=O)[nH]c1	inactive
COC(=O)c1ccc2c(=O)n(-c3cc(OC)cc(OC)c3)c(N3CCSCC3)nc2c1	inactive
Cc1cc(C(=O)Nc2nc(C(=O)N3CCN(c4cc(Cl)ccc4C)CC3)co2)no1	inactive
Cc1nc(-c2cccc(NC(=O)c3coc(NC(=O)c4cnccn4)n3)c2)cs1	inactive
COc1ccc(NC(=O)Cn2c(=O)nc(N3CCC(C)CC3)c3ccccc32)cc1Cl	inactive
CC(C)c1nnc(C2CCN(Cc3cccnc3)CC2)o1	inactive
CN1CCC(n2cnc(-c3ccc(F)cc3)c2-c2ccnc(N)n2)CC1	inactive
Cc1ccccc1N1CCN(c2nccn3c(=O)n(CC(=O)Nc4ccc(Cl)cc4)nc23)CC1	inactive
Cn1c(=O)c2c(nc(SCCO)n2Cc2ccccc2)n(C)c1=O	inactive
O=C(CSc1nnc(Cn2ccc(=O)[nH]c2=O)o1)N1CCC(Cc2ccccc2)CC1	inactive
COc1ccc(-c2cc3nn(CC(=O)NCc4ccccc4Cl)c(=O)n3c(C)n2)cc1	inactive
COc1cccc(NC(=O)c2cn(CC(O)c3ccccc3)nn2)c1 (configuration not stated)	inactive
CN(C)CCn1c2c(c(=S)[nH]c1=O)CCC2	inactive
CCOC(=O)CCC(=O)N1CCN(Cc2csc(-c3ccccc3)n2)CC1	inactive
Cc1cc(N2CCN(C(=O)NC3CCCC3)CC2)ncn1	inactive
COc1ccc(C)cc1N1CCn2c1nc1c2c(=O)n(Cc2cccc(C)c2)c(=O)n1C	inactive
Nc1nc(Nc2ccc(F)c(F)c2)ncc1[N+](=O)[O-]	inactive
O=C(NCc1cccs1)N1C2CCC1COC2	inactive
CN1CCC(CNC(=O)c2cc(Br)ccc2Cl)CC1	inactive

Structure (SMILES)	outcome
COc1ccccc1C(=O)NCCN1CCN(c2ccccc2OC)CC1	inactive
CCNC(=O)c1cn(-c2ccc(SCC(=O)Nc3ccc(C)cc3)nn2)cn1	inactive
Cn1cnnc1SCCNC(=O)CNC(=O)c1ccc(=O)[nH]c1	inactive
CC(C)c1ccccc1NC(=O)Cc1cc(=O)[nH]c(SCc2ccc(F)cc2)n1	inactive
O=C(NCc1ccccc1)Nc1nnc(-c2ccco2)o1	inactive
NC(=O)c1ccccc1OCC#CCNC(=O)C1CCC1	inactive
Cc1cc(C(O)CCNC(=O)Nc2ccccc2)c(C)o1 (configuration not stated)	inactive
C#CCSc1nnc(N2CCN(c3ccccc3OC)CC2)s1	inactive
O=C(c1ccncc1)N1CCc2cc(S(=O)(=O)N3CCOCC3)ccc21	inactive
COc1ccc(NC(=O)C(=O)NCCC2=CCCCC2)cc1Cl	inactive
COc1ccc(-n2c(C)c(C)n3c4c(=O)n(CC(C)C)c(=O)n(C)c4nc23)cc1	inactive
CCOc1ccccc1C(=O)Nn1cnc2c(cnn2-c2cccc(Cl)c2)c1=O	inactive
CCN(CC)C(=O)Oc1ccc2c(=O)c(-c3ccc(Br)cc3)coc2c1	inactive
COc1ccccc1N1CCN(CCNC(=O)c2ccc(F)cc2)CC1	inactive
CCOC(=O)c1ccc(NC(=O)c2coc(NC(=O)C3CC3)n2)cc1	inactive
CCN(CC)c1ccc(-c2noc(CN3CCN(c4cccc(C)c4)CC3)n2)cn1	inactive
CCCCCn1c(=O)c2c(nc3n2CC(C)CN3c2ccc(Oc3ccccc3)cc2)n(C)c1=O (configuration not stated)	inactive
Cc1cc(C(=O)NCC#CCOc2ccc3c(c2)OCO3)c(C)o1	inactive
COc1cc(OC)cc(N(C)S(=O)(=O)c2ccsc2-c2nc(-c3cccc(C)c3)no2)c1	inactive
O=C(CSc1nnc(-c2ccc(Cl)cc2)c2ccccc12)N1CCOCC1	inactive
Cc1csc(SCC2CCN(S(=O)(=O)c3cccc(C(F)(F)F)c3)CC2)n1	inactive
CC(C)(C)OC(=O)COc1ccc2c(c1)O/C(=C\c1cc(Cl)cc3c1OCOC3)C2=O	inactive
Cc1nc(SCc2ccccc2)[nH]c(=O)c1CC(=O)Nc1ccc(C(C)C)cc1	inactive

Structure (SMILES)	outcome
Cc1ccc(S(=O)(=O)N(Cc2ccc(Cl)cc2)C(=O)N2CCN(C)CC2)cc1	inactive
COc1ccc(C)c2sc(N(CCCn3ccnc3)C(=O)/C=C/c3cccs3)nc12	inactive
CCC(C(=O)Nc1cc(F)ccc1F)n1cc(-c2nc(-c3cnccn3)no2)ccc1=O (configuration not stated)	inactive
COc1cc(NC(=O)Cn2cnc3c(-c4ccc(Cl)cc4)csc3c2=O)cc(OC)c1	inactive
COc1ccccc1OCC#CCNC(=O)c1cnccn1	inactive
Cc1cc(C)c2c(c1)c(=O)c1c(n2C)CCN(C(=O)Nc2cc(Cl)ccc2C)C1	inactive
COc1ccc(C2(CNC(=O)C3CCN(S(C)(=O)=O)CC3)CCOCC2)cc1	inactive
O=C(CSc1cc(C(F)(F)F)c2cc3c(cc2n1)OCO3)NCc1ccco1	inactive
O=C(Cc1ccc(NS(=O)(=O)c2c(F)cccc2F)cc1)NCc1cccs1	inactive
Cc1nn(-c2ncc(NC(=O)c3cccc4ccccc34)cn2)c(C)c1C	inactive
Cc1nc(C)c(-c2nnc(NC(=O)COc3cccc4c3OC(C)(C)C4)o2)s1	inactive
COc1ccc(F)cc1S(=O)(=O)N1CCN=C1c1ccccc1	inactive
O=C(CSCc1ccccc1)Nc1cnoc1	inactive
COc1ccc(Cn2cc(S(=O)(=O)N3CCCCC3)ccc2=O)cc1F	inactive
O=C(CC1CCCC1)N(CCc1cccs1)Cc1ccoc1	inactive
Cc1cc(SCC(=O)c2ccc3c(c2)OCO3)nc(C(C)C)n1	inactive
C=C(C)COc1ccc(-c2nc(N)nc(C(F)(F)F)c2-c2ccccc2OC)c(O)c1	inactive
CCOC(=O)C1CCc2sc(NC(=O)C3CCCN(Cc4nc(-c5cccnc5)no4)C3)nc21 (configuration not stated)	inactive
CCOC(=O)CN1CCC(c2nnc(-c3ccc(F)cc3)o2)CC1	inactive
CCOC(=O)c1cnn2ccc(NC(=O)C(c3ccccc3)c3ccccc3)cc12	inactive
O=C1CC(c2nc3ccccc3n2CCOc2ccccc2)CN1c1ccccc1 (configuration not stated)	inactive
